In PubChem BioAssay (NCI):
The panel holds about 83,000 compounds, 20% with a hit somewhere; the sample as a whole holds those more often.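 Compound tested at a single concentration for 48 hours in 96-well plates; a percent growth value below 10 was scored as active.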 Unmarked numbers belong to inactive results. Active and inactive are the calls of the source.

Tested on: SK-OV-3 ovarian
Assay: NCI-60 one-dose screen, 48 h (100 = growth as untreated, 0 = no growth, -100 = all killed)
Conditions: 10 µM

SMILES | growth
S=c1sc2ccccc2n1CN1CCCCC1 | 94.5%
CSc1[nH]c(=O)ncc1F | 119%
COc1ccc(-c2cc(-c3cc(-c4ccc(OC)cc4)nc(N)n3)nc(N)n2)cc1 | 106%
Cc1cc(N)c(S(=O)(=O)O)c(N)c1 | 100%
COc1ccccc1NC(=O)C1=C(C)NC(C)=C(C(=O)Nc2ccccc2OC)C1c1cccc([N+](=O)[O-])c1 | 74.4%
C=CCNc1nnc(C)s1 | 115%
COC(=O)C(C)Oc1ccc(OC#N)cc1 (centres undefined) | 103%
CCc1nn(Cc2ccccc2)c2nc(C)c(CCc3ccccc3)c(Cl)c12 | 97.1%
c1c(-c2cc(C3CC3)[nH]n2)n[nH]c1C1CC1 | 96.2%
O=C(CCNNC(=O)c1ccncc1)NCc1ccccc1 | 104%
CC(=O)Nc1cccc(Cl)c1C | 101%
CC(=O)C1CCCCC1 | 103%
CCOC(=O)/C(C#N)=C/c1cccc(C)c1 | 101%
CC(C(=O)O)(C1CCCCC1)C1(O)CCCCC1 (centres undefined) | 101%
CN(C)c1ccc2oc(=O)c3ccccc3c2c1 | 101%
O=C(OCC(O)C1OC(c2ccccc2)OC(COC(=O)c2ccccc2)C1O)c1ccccc1 (centres undefined) | 108%
O=C(O)c1ccc(S(=O)(=O)O)cc1 | 112%
OC1CCCc2ccccc21 (centres undefined) | 98.7%
CCCCCCCCCCCCCC(=O)Oc1ccc[nH]c1=O | 88.8%
COc1cc2c(cc1OC)[C@H](C(=O)O)[C@@H](c1ccc(OC(C)C)c(OC)c1)N(C)C2=O | 104%

SMILES | growth
COC(=O)Nc1nc2ccc(C(=O)c3ccc(F)cc3)cc2[nH]1 | 42.6%
Nc1ccccc1SC(CC(=O)c1ccccc1)c1c(Cl)cccc1Cl (centres undefined) | 73.3%
CC1=CC(=O)c2ccccc2C1=O | 108%
O=C(Nc1ccccc1)OCCc1ccccc1 | 110%
COc1ccccc1N1CCN(C(=S)Nc2ccccc2)CC1 | 99.5%
O=C1OC(c2ccc(F)cc2)CC1CN1CCOCC1 (centres undefined) | 107%
CCCNC(=O)c1ccc(S(N)(=O)=O)cc1 | 105%
COC(=O)CCCCC1=CCC2C(=O)C=C(O)C2C1 (centres undefined) | 98.6%
CCOC(=O)CCCS(C)(=O)=O | 103%
Nc1ccc(NC(=O)c2cccc(N)c2)cc1 | 103%
CCN(CC)CCNc1ccc(CO)c2sc3ccccc3c(=O)c12 | 43.6%
CCOC(=O)c1cc(/C=C/c2ccc(Cl)cc2Cl)on1 | 104%
O=[N+]([O-])c1ccccc1S(=O)c1ccccc1[N+](=O)[O-] | 99.9%
COc1cccc(Sc2ccc([N+](=O)[O-])c3no[n+]([O-])c23)c1 | 77.9%
O=C(NC1CCCCC1)OCc1c(COC(=O)NC2CCCCC2)c(-c2ccc(Cl)c(Cl)c2)n2c1CCC2 | 12.4%
O=C1OC(=O)C2C1C1(Cl)C(Cl)=C(Cl)C2(Cl)C2C(=O)OC(=O)C21 (centres undefined) | 102%
c1ccc(Cc2ccccc2)cc1 | 113%
COc1ccc2c(NCCCCCCCCNc3c4ccccc4nc4cc(OC)ccc34)c3ccccc3nc2c1 | -100% (active)
CCCC(=O)c1cc(C)ccc1OC | 109%
